The source of these data is PubChem BioAssay.

Molecules are shown by their SMILES. Active and inactive are the calls of the source. Unless noted, the rule behind the calls is not given here.

Test [1] deals with Wnt5a (protein binding on small-molecule microarray). Nature of the test: small molecules binding Wnt5a protein – biophysical, small-molecule microarray, 635/667 nm fluorescence, primary screen (AID 1142).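 Note: fluorescence read at 667 nm with signal to noise per printed feature.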 The note with it: 635 nm fluorescence, higher = more signal.
The nature of test [2]: ATP-based viability of Huh7 replicon cells – cell-based, CellTiter-Glo luminescence, basal, 48 h, cytotoxicity control for HCV replication inhibitor project, primary screen (AID 1143).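 Note: Huh7 hepatoma cells carrying a hepatitis C replication reporter with no stimulus; test concentration not given here.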 The note with it: higher = more signal, called active from +8 up or from −8 down.
Test [3] in a line: Pseudomonas biofilm growth suppression – PAO1 strain, BacTiter-Glo luminescence, LB-PBS, primary screen (AID 1144). Conditions: P. aeruginosa PAO1 biofilm, 12 h, higher = more signal.
A short description of test [4]: basal CRE-LacZ reporter activity in PC12 – cell-based, unstimulated, primary screen (AID 1145). The note with it: no forskolin, luminescence, 4.5 h, higher = more signal, called active from +8 up or from −8 down.
The nature of test [5]: forskolin-driven CRE-LacZ activity in PC12 – cell-based, CRE-LacZ reporter, forskolin-stimulated, primary screen (AID 1146).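 Note: PC12 cells with 6xCRE LacZ reporter stimulated by forskolin 10 µM; beta-galactosidase reporter signal reflecting CREB driven transcription.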 Conditions: luminescence, 4.5 h, higher = more signal, called active from +8 up or from −8 down.
Test [6] addresses Streptavidin (Streptomyces avidinii) (UniProt P22629). Put plainly: compounds binding control protein streptavidin – biophysical, small-molecule microarray, 635/667 nm fluorescence, artefact control for SMM compound annotation, primary screen (AID 1147).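 Note: signal reflects streptavidin binding to arrayed compounds as a control protein.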 Conditions: higher = more signal.
A short description of test [7]: probe aInhba binding on compound microarray – biochemical, small-molecule microarray, 635/667 nm fluorescence, primary screen (AID 1148).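 Note: score merges 667nm spot fluorescence with signal-to-noise for antibody binding to printed compounds.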 Conditions: higher = more signal.
Test [8] deals with Torsin-1A (Homo sapiens) (UniProt O14656). Nature of the test: TOR1A wild-type binding on microarray – cell lysate, small-molecule microarray, lysate, 635/667 nm, primary screen (AID 1149). The note with it: COS7 hTOR1A-WT lysate, 635 nm fluorescence, higher = more signal.
Torsin-1A (Homo sapiens), sequence (O14656 whole entry, looked up): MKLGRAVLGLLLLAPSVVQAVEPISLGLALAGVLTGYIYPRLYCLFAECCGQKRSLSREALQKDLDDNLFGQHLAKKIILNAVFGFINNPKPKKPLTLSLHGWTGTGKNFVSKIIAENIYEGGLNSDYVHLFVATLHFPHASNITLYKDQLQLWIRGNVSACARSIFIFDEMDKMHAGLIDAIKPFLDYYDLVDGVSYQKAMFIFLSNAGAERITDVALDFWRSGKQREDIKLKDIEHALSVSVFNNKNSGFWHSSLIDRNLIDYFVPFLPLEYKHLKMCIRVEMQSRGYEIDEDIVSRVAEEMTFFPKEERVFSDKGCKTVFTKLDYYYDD
The target is the same in test [9]. Put plainly: torsin A mutant lysate binding on microarrays – cell lysate, small-molecule microarray, COS7 lysate, 635/667 nm fluorescence, primary screen (AID 1150).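 Note: score pools 667 nm emission and signal to noise measuring lysate protein binding.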 Conditions: COS7 hTOR1A mutant lysate, 635 nm fluorescence, higher = more signal.
Test [10] concerns Sonic hedgehog protein (Shh). Put plainly: Sonic hedgehog microarray binding compounds – biochemical, small-molecule microarray, 635/667 nm fluorescence, primary screen (AID 1151).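 Note: Shh protein binding to compounds spotted on small-molecule microarray slides; score combines spot fluorescence intensity with signal-to-noise across triplicate slides.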 The note with it: 635 nm fluorescence, higher = more signal.
The nature of test [11]: optical density shifts of acrAB sulA E. coli – strain DRC41, OD650, 48 h, E. coli filamentation inducer project, primary screen (AID 1152).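 Note: E. coli MC1000 strain DRC41 lacking acrAB efflux pump and sulA.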 The note with it: higher = more signal, called active from +8 up or from −8 down.
Test [12] can be described thus: probe aLefty1 binding on compound microarray – biochemical, small-molecule microarray, 635/667 nm fluorescence, primary screen (AID 1153).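 Note: score merges spot fluorescence with signal-to-noise ratio from the scanned slide images.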 The note with it: higher = more signal.
Test [13] in a line: plasmodial surface anion channel blockers, osmotic lysis – cell-based, P. falciparum Indochina, OD700, 1 h, primary screen (AID 1154). The note with it: P. falciparum Indochina infected RBC osmotic lysis, higher = more signal, called active from +8 up or from −8 down.
Test [14] is described as follows: plasmodial surface anion channel blockers, osmotic lysis – cell-based, P. falciparum Indochina, OD700, 2 h, primary screen (AID 1155).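 Note: lysis reports solute entry through the parasite surface anion channel PSAC.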 The note with it: P. falciparum Indochina infected erythrocytes, higher = more signal, called active from +8 up or from −8 down.
The nature of test [15]: changes in parasitized red cell lysis, either direction – P. falciparum Indochina, OD700, 3 h, PSAC antagonist project, primary screen (AID 1156). Conditions: P. falciparum-infected erythrocytes, osmotic lysis, higher = more signal, called active from +8 up or from −8 down.
Test [16] can be described thus: plasmodial surface anion channel blockers, osmotic lysis – cell-based, P. falciparum Indochina, OD700, 18 h, primary screen (AID 1157). The note with it: P. falciparum Indochina infected erythrocytes, osmotic lysis OD700, 18 h; higher = more signal, called active from +8 up or from −8 down.
Test [17] in a line: S6 kinase pathway phospho-S6 level changes – cell-based, A549, cytoblot, luminescence, serum-stimulated, primary screen (AID 1158).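 Note: serum-stimulated A549 lung adenocarcinoma cells; signal is phosphorylated S6 detected by cytoblot immunostaining with HRP secondary.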 Conditions: 5 h, higher = more signal.
Test [18] addresses NADPH oxidase 2 (Homo sapiens) (UniProt P04839). Nature of the test: compounds shifting NOX2 Amplex Red fluorescence – cell-based, HEK293-NOX2, PMA-stimulated, NOX inhibitor project, primary screen (AID 1159). Note: test concentration not given here. Conditions: 45 min, higher = more signal, called active from +8 up or from −8 down.
Test [19] concerns the target NADPH oxidase 4 (Homo sapiens) (UniProt Q9NPH5). Nature of the test: compounds shifting NOX4 Amplex Red fluorescence – cell-based, HEK293-NOX4, tetracycline-induced, NOX inhibitor project, primary screen (AID 1160). Conditions: HEK293-NOX4, Amplex Red H2O2 fluorescence, 45 min; higher = more signal, called active from +8 up or from −8 down.
In test [20] the target is NADPH oxidase 5 (Homo sapiens) (UniProt Q96PH1). Put plainly: compounds shifting NOX5 Amplex Red fluorescence – cell-based, HEK293-NOX5, NOX inhibitor project, primary screen (AID 1161). The note with it: HEK293-NOX5, ionomycin, 45 min, higher = more signal.
NADPH oxidase 5 (Homo sapiens), sequence (Q96PH1 whole entry, looked up): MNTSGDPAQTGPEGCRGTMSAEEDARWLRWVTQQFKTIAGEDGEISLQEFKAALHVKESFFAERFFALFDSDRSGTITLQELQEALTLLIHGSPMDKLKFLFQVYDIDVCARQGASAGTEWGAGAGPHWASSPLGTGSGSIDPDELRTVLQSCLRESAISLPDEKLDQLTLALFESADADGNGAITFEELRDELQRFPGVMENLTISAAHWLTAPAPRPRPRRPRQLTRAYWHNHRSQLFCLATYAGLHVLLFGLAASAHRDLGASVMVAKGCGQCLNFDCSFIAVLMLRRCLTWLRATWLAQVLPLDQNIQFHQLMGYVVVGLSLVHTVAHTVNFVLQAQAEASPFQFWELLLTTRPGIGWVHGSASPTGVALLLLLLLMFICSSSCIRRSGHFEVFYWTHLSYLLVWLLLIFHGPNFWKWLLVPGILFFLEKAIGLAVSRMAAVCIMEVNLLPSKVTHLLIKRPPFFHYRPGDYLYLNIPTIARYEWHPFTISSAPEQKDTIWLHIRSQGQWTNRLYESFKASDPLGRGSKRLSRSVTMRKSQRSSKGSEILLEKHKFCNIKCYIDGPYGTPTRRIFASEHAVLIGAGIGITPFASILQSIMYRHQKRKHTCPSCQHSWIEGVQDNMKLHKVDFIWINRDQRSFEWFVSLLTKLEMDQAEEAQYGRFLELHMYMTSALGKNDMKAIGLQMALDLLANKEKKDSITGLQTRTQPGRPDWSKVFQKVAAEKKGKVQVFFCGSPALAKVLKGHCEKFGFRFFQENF

Streptavidin (Streptomyces avidinii), sequence (P22629 whole entry, looked up): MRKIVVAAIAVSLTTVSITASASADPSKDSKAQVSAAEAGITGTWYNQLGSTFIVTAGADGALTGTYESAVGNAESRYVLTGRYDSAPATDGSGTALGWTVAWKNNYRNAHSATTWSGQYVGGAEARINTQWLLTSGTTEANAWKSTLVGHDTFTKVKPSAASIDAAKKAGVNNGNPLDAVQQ
NADPH oxidase 4 (Homo sapiens), sequence (Q9NPH5 whole entry, looked up): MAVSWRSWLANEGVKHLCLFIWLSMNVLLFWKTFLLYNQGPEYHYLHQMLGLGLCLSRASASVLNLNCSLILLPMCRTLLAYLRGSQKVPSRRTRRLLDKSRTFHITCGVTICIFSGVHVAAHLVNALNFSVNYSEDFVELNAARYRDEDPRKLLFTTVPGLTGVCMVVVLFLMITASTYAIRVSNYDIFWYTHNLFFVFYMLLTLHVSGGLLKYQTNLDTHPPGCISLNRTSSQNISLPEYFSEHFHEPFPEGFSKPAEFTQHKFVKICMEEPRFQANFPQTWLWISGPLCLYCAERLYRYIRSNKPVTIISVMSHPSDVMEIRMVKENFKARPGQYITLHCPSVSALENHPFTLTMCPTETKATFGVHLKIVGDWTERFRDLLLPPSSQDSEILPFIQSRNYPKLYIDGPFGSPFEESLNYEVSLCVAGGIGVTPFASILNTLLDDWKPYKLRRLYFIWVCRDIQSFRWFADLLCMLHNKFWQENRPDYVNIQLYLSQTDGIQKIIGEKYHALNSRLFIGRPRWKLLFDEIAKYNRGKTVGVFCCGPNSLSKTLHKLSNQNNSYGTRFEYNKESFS
NADPH oxidase 2 (Homo sapiens), sequence (P04839 whole entry, looked up): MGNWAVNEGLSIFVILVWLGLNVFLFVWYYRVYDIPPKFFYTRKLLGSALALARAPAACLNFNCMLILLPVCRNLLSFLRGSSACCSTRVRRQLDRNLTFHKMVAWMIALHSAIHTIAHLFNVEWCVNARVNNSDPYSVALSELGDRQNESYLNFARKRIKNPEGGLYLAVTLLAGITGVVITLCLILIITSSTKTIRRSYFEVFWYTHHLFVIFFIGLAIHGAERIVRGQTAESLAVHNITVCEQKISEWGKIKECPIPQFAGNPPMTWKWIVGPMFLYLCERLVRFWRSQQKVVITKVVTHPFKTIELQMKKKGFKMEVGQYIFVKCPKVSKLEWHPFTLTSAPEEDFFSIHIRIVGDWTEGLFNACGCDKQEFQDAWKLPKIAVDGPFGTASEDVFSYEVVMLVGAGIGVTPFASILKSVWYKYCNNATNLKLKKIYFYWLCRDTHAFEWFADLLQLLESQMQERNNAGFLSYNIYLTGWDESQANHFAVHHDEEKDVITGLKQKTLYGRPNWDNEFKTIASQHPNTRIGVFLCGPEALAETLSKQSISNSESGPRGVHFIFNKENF

As for `C[N+](C)(C)CCCCNC(=O)[C@H]1C[C@H]2C(=O)NCC(=O)N2[C@H]1c1ccc(O)cc1`, the composite z-score was found to be 0.442 in test [1]; 0.158 in test [6]; 0.106 in test [7]; 0.979 with Torsin-1A (Homo sapiens) [8]; 0.672 with Torsin-1A (Homo sapiens) [9]; 2.14 in test [10]. In test [12], this molecule returned a composite z-score of 0.242. In addition, the z-score in test [2] was 0.215 (inactive); in [3], -0.895 (inactive); in test [4], -0.398 (inactive); in test [5], -0.501 (inactive); in test [11], 0.77 (inactive); in test [13], 0.367 (inactive). Also, the z-score in [14] is 0.0681 (inactive); in [15], -0.393 (inactive); in [16], 0.0564 (inactive); in test [17] it was -0.0248; in test [18] it was -1.51 (inactive); in test [19] it was -0.769 (inactive). For the same molecule, the z-score in [20] came to 0.226.
For `COC(=O)[C@@]1(Cc2ccc(OC)cc2)[C@H]2c3cc(C(=O)N(C)C)n(Cc4cc(F)c(F)c(F)c4)c3C[C@H]2CN1C(=O)c1ccccc1`, the composite z-score in [1] was 0.397; in [6], 1.63; in test [7] it was 0.528; in the test with Torsin-1A (Homo sapiens) [8], -0.312; with Torsin-1A (Homo sapiens) [9], 0.712; in [10] it was -0.692. Also, the composite z-score in [12] is 0.946. The z-score in test [2] was -4.47 (inactive); in [3], -0.00792 (inactive); in [4] it was 1.34 (inactive); in test [5], 1.12 (inactive); in test [11], -1.69 (inactive); in [13] it was 3.64 (inactive). The z-score was 0.0174 (inactive) in test [14]; 1.3 (inactive) in test [15]; -1.37 (inactive) in [16]; 0.968 in [17]; -2.92 (inactive) in [18]; -1.41 (inactive) in test [19]. In test [20], the z-score was -2.54.
Take `C#CCOC(=O)N[C@H](C=CCCCC)c1ccccc1`: the composite z-score in test [1] is -0.0582; in [6], 0.335; in [7], 0.0714; with Torsin-1A (Homo sapiens) [8] it was 0.28; in the test with Torsin-1A (Homo sapiens) [9], 0.0584; in test [10], -0.13. The molecule further returned a composite z-score in [12] of 0.289. In addition, the z-score was -0.342 (inactive) in test [2]; -0.604 (inactive) in [3]; 0.197 (inactive) in test [4]; 0.488 (inactive) in [5]; -0.288 (inactive) in [11]; 0.801 (inactive) in test [13]. For the same molecule, the z-score in test [14] was 0.852 (inactive); in [15], 0.599 (inactive); in [16], 0.715 (inactive); in [17], -0.469; in test [18], 0.877 (inactive); in test [19] it was -0.194 (inactive). Further, the z-score in test [20] is -0.212.
On to `O=C1NC(=O)C2C1C=CC(C(O)CCc1ccccc1)N2Nc1ccccn1` (stereo not given), for which the composite z-score in [1] is 0.149; in test [6] it was 0.179; in [7], -0.0849; with Torsin-1A (Homo sapiens) [8], 0.0825; with Torsin-1A (Homo sapiens) [9], 0.486; in [10] it was 0.0046. For the same molecule, in test [12], the composite z-score came out at 0.0844. Besides, the z-score in [2] is -0.466 (inactive); in [3], -0.922 (inactive); in test [4], 0.433 (inactive); in test [5] it was -0.382 (inactive); in [11] it was 0.0468 (inactive); in test [13], -0.247 (inactive). The z-score was -0.752 (inactive) in test [14]; -0.548 (inactive) in test [15]; -1.97 (inactive) in test [16]; 1 in [17]; -1.43 (inactive) in test [18]; -3.34 (inactive) in test [19]. The z-score in test [20] is -1.52.
